Assay [1] is described as follows: ATG_TCF_b_cat_CIS: Attagene CIS-FACTORIAL HepG2 Assay for human T-Cell-Factor with beta-catenin (TCF/b-cat) (AID 2282965; active = hit-call score of the fitted dose curve at least 0.9, where 1 is the maximum; inactive = score below 0.9). Conditions: HepG2 TCF/beta-catenin cis-reporter transcription, actives raise or lower the signal. A digest of the protocol: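 Cells of the HepG2 line carry transiently transfected reporter units whose promoters respond to endogenous factors. Twenty-four hours post-dosing, reporter mRNA induction is measured by fluorescent RT-PCR and capillary electrophoresis, with DMSO as baseline.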

Assay [2] can be described thus: ATG_TAL_CIS: Attagene CIS-FACTORIAL HepG2 Assay for human TAL Basal Promoter (AID 2282966; active = hit-call score of the fitted dose curve at least 0.9, where 1 is the maximum; inactive = score below 0.9;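 note: background control endpoint measuring basal TAL promoter reporter mRNA not a specific factor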). Conditions: HepG2 Attagene cis-factorial TAL promoter reporter; actives raise or lower the signal. A digest of the protocol:
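Basal-promoter background-control endpoint from a multiplexed HepG2 reporter panel. Cells were exposed 24 h, then reporter mRNA was read by RT-PCR/CE fluorescence and fitted in both directions relative to DMSO.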

The nature of assay [3]: ATG_TGFb_CIS: Attagene CIS-FACTORIAL HepG2 Assay for human Transforming Growth Factor (TGF) (AID 2282967; active = hit-call score of the fitted dose curve at least 0.9, where 1 is the maximum; inactive = score below 0.9). The conditions noted are these: HepG2 Attagene CIS TGFb reporter, mRNA transcription; actives raise or lower the signal. Summed up: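 Transcript-level reporter readout: HepG2 transfectants, 24 h exposure, RNA to cDNA, reporter-specific PCR, fluorescent primer extension, capillary sizing against ROX standards. Gain- or loss-of-signal relative to DMSO.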

Assay [4] is described as follows: ATG_VDRE_CIS: Attagene CIS-FACTORIAL HepG2 Assay for human Vitamin D Receptor Element (VDRE) (AID 2282968; active = hit-call score of the fitted dose curve at least 0.9, where 1 is the maximum; inactive = score below 0.9). Conditions: HepG2 VDRE cis-reporter transcription, actives raise or lower the signal. A digest of the protocol: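 Compounds were applied for 24 h to HepG2 cells transfected with promoter-regulated reporter units. Total RNA was reverse-transcribed, and reporter amplicons were fluorescently labelled and sized by capillary electrophoresis.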

Assay [5] addresses Nuclear receptor subfamily 1 group I member 3 (Homo sapiens) (UniProt Q14994). Briefly: ATG_CAR_TRANS: Attagene TRANS-FACTORIAL HepG2 Assay for human Constitutive Androstane Receptor (CAR) (AID 2282969).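 Note: activators raise reporter mRNA above DMSO so AC50 marks induction.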 The conditions noted are these: HepG2 Attagene TRANS-FACTORIAL CAR reporter. Summed up: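 Transiently transfected HepG2, multiplex TRANS reporters (CAR-Gal4 chimera driving GAL4-UAS reporter). 24 h dosing. Readout: reporter transcript by RT-PCR + capillary electrophoresis, fluorescence intensity; positive direction vs DMSO.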

In assay [6] the target is Estrogen receptor (Homo sapiens) (UniProt P03372). The experiment in a line: ATG_ERa_TRANS: Attagene TRANS-FACTORIAL HepG2 Assay for human Estrogen Receptor alpha (ERa) (AID 2282970). The conditions noted are these: HepG2 Attagene TRANS ERa GAL4 reporter, mRNA. Summed up: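 Gal4-fusion ERa transactivation, measured as reporter transcript level in transiently transfected HepG2 cells. Exposure 24 h; RT-PCR plus capillary electrophoresis with fluorescence detection.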

Assay [7] addresses Steroid hormone receptor ERR1 (Homo sapiens) (UniProt P11474). The experiment in a line: ATG_ERRa_TRANS: Attagene TRANS-FACTORIAL HepG2 Assay for human Estrogen-Related Receptor alpha (ERRa) (AID 2282971). The conditions noted are these: HepG2 Attagene TRANS reporter, ERRa transactivation. A digest of the protocol:
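HepG2 cells transiently transfected with GAL4-UAS reporter units and chimeric NR-Gal4 constructs; after 24 hour compound incubation, reporter mRNA quantified by RT-PCR, fluorescent labelling and capillary electrophoresis, gain of signal versus DMSO.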

Assay [8] concerns the target X-box-binding protein 1 (Homo sapiens) (UniProt P17861). Briefly: ATG_Xbp1_CIS: Attagene CIS-FACTORIAL HepG2 Assay for human X-box Binding Protein 1 (XBP1) (AID 2282972; active = hit-call score of the fitted dose curve at least 0.9, where 1 is the maximum; inactive = score below 0.9). The conditions noted are these: HepG2 XBP1 cis-element reporter, Attagene multiplex; actives raise or lower the signal. A digest of the protocol: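 Changes in reporter transcript abundance, read by RT-PCR and capillary electrophoresis, reflect endogenous transcription factor activity. Transfected HepG2 cells received compound for 24 hours; DMSO defined baseline for bidirectional analysis.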

Assay [9] in a line: ATG_GAL4_TRANS: Attagene TRANS-FACTORIAL HepG2 Assay for GAL4 (Internal Marker) (AID 2282976). Conditions: HepG2 Attagene TRANS GAL4 internal marker reporter. A digest of the protocol:
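Background-control readout: GAL4-UAS reporter transcript in transiently transfected HepG2 cells after 24 h compound exposure. Measured by RT-PCR, 6-FAM primer extension, HpaI digest and capillary electrophoresis; gain-of-signal fit versus DMSO.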

Assay [10] deals with Bile acid receptor (Homo sapiens) (UniProt Q96RI1). The experiment in a line: ATG_FXR_TRANS: Attagene TRANS-FACTORIAL HepG2 Assay for Farnesoid X Receptor (FXR) (AID 2282979).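 Note: hits raise reporter mRNA above DMSO so AC50 marks FXR activation.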 Conditions: HepG2 Attagene TRANS FXR-GAL4 reporter transcription. Summed up: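 HepG2 cells were transiently transfected with GAL4-UAS reporters driven by chimeric NR-Gal4 proteins and dosed for 24 h. Reporter mRNA was quantified by RT-PCR, fluorescent labelling, HpaI digestion and capillary electrophoresis, with gain of signal scored versus DMSO.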

Assay [11] addresses Oxysterols receptor LXR-alpha (Homo sapiens) (UniProt Q13133). Briefly: ATG_LXRa_TRANS: Attagene TRANS-FACTORIAL HepG2 Assay for human Liver X Receptor alpha (LXRa) (AID 2282980). The conditions noted are these: HepG2 Attagene TRANS reporter, LXRa transactivation. Summed up:
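HepG2 cells transiently transfected with GAL4-UAS reporter units for chimeric NR-Gal4 proteins, exposed to chemicals for 24 h. Reporter mRNA quantified by RT-PCR and capillary electrophoresis; gain of signal fitted relative to DMSO.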

For assay [12], the target named is Transcriptional activator Myb (Homo sapiens) (UniProt P10242). The experiment in a line: ATG_Myb_CIS: Attagene CIS-FACTORIAL HepG2 Assay for human Myeloblastosis (Myb) Proto-Oncogene Transcription Factor (AID 2282986; active = hit-call score of the fitted dose curve at least 0.9, where 1 is the maximum; inactive = score below 0.9). The conditions noted are these: HepG2 Attagene CIS-FACTORIAL Myb reporter transcription; actives raise or lower the signal. A digest of the protocol:
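Steps: transfect HepG2 with cis-regulated reporter units; dose with chemical for 24 h; isolate RNA, reverse-transcribe, PCR-amplify and FAM-label reporter sequences; digest with HpaI; resolve by capillary electrophoresis. Activity fitted in both directions relative to DMSO.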

Assay [13] in a line: ATG_M_32_TRANS: Attagene TRANS-FACTORIAL HepG2 Assay for M32 Transcription Factor (Internal Marker) (AID 2282984). The conditions noted are these: HepG2 Attagene TRANS M32 internal marker reporter. Summed up: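 Internal-marker readout from a multiplexed transcription reporter panel. HepG2 cells were transfected with GAL4-UAS reporter units, treated 24 hours, and reporter transcript levels determined by fluorescence after RT-PCR and capillary separation.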

Assay [14] can be described thus: ATG_M_19_TRANS: Attagene TRANS-FACTORIAL HepG2 Assay for M19 Transcription Factor (Internal Marker) (AID 2282974). Conditions: HepG2 Attagene TRANS-FACTORIAL M19 internal marker reporter. Summed up: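 Cells: human HepG2, transiently transfected with multiplexed reporter transcription units. Exposure: 24 h. Detection: RT-PCR of reporter mRNA with capillary electrophoresis. Analysis: gain-of-signal vs DMSO.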

The target of assay [15] is Estrogen-related receptor gamma (Homo sapiens) (UniProt P62508). The experiment in a line: ATG_ERRg_TRANS: Attagene TRANS-FACTORIAL HepG2 Assay for human Estrogen-Related Receptor gamma (ERRg) (AID 2282977).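 Note: hits increase reporter signal over DMSO so potencies reflect activators.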 The conditions noted are these: HepG2 Attagene TRANS reporter, ERRg transactivation. Summed up:
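Exogenous NR-Gal4 chimera activity measured as reporter transcript induction after 24 h in transiently transfected HepG2 cells. RNA reverse-transcribed, PCR-amplified, 6-FAM-labelled and resolved by capillary electrophoresis; increase over DMSO baseline.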

For assay [16], the target named is Oxysterols receptor LXR-beta (Homo sapiens) (UniProt P55055). The experiment in a line: ATG_LXRb_TRANS: Attagene TRANS-FACTORIAL HepG2 Assay for human Liver X Receptor beta (LXRb) (AID 2282981). Conditions: HepG2 Attagene TRANS GAL4-LXRb reporter, mRNA. A digest of the protocol: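 Multiplexed reporter assay, HepG2, 24 h dosing. Fluorescence of labelled RT-PCR products after capillary electrophoresis gives transcript level; positive fitting direction relative to DMSO.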

The target of assay [17] is Nuclear receptor subfamily 4 group A member 2 (Homo sapiens) (UniProt P43354). Briefly: ATG_NURR1_TRANS: Attagene TRANS-FACTORIAL HepG2 Assay for human Nuclear Receptor Related Protein 1 (NURR1) (AID 2282985). Conditions: HepG2 Attagene TRANS reporter, mRNA readout. A digest of the protocol:
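Endpoint: reporter mRNA increase relative to DMSO. HepG2 cells transfected with reporter units, treated 24 h; RNA processed by RT-PCR, labelling, HpaI digestion and capillary electrophoresis.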

The nature of assay [18]: ATG_M_06_TRANS: Attagene TRANS-FACTORIAL HepG2 Assay for M06 Transcription Factor (Internal Marker) (AID 2282983). Conditions: HepG2 Attagene TRANS M06 internal marker reporter. Summed up: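 mRNA levels of a reporter transcript, quantified as FAM fluorescence on capillary electrophoresis, served as readout. HepG2 cells expressing exogenous GAL4-chimera reporter constructs were exposed for 24 h. Gain of signal over DMSO was evaluated.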

Assay [19] concerns the target Glucocorticoid receptor (Homo sapiens) (UniProt P04150). Briefly: ATG_GR_TRANS: Attagene TRANS-FACTORIAL HepG2 Assay for human Glucocorticoid Receptor (GR) (AID 2282978).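 Note: activators score as hits since higher reporter transcript over DMSO is fitted.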 Conditions: HepG2 Attagene TRANS GR reporter, mRNA transcription. A digest of the protocol:
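In this trans-factorial format, exogenous NR-GAL4 chimeric proteins in transfected HepG2 cells regulate GAL4-UAS reporter transcription. After 24 h treatment, reporter mRNA induction relative to DMSO is read by RT-PCR and capillary electrophoresis.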

The target of assay [20] is Hepatocyte nuclear factor 4-alpha (Homo sapiens) (UniProt P41235). Briefly: ATG_HNF4a_TRANS: Attagene TRANS-FACTORIAL HepG2 Assay for human Hepatocyte Nuclear Factor 4 alpha (HNF4a) (AID 2282982). The conditions noted are these: HepG2 HNF4a transactivation reporter, mRNA readout. Summed up:
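Endpoint reflects transcriptional activation of a GAL4-UAS reporter by an HNF4a-GAL4 chimera in transfected HepG2 cells, 24 h post-dosing. Fluorescence from RT-PCR products separated by capillary electrophoresis; DMSO baseline.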

Outcome and AC50 data for 9 compounds are collected here from PubChem BioAssay (EPA / NIEHS).

Inconclusive results are not listed. Calls of active or inactive are those of the source. Rule for the calls, unless noted: active = hit-call score of the fitted dose curve at least 0.9, where 1 is the maximum; inconclusive = response in the unintended direction; inactive = score below 0.9.

Sequence of Estrogen-related receptor gamma (Homo sapiens) (P62508 whole entry, looked up, the tested form may be a part): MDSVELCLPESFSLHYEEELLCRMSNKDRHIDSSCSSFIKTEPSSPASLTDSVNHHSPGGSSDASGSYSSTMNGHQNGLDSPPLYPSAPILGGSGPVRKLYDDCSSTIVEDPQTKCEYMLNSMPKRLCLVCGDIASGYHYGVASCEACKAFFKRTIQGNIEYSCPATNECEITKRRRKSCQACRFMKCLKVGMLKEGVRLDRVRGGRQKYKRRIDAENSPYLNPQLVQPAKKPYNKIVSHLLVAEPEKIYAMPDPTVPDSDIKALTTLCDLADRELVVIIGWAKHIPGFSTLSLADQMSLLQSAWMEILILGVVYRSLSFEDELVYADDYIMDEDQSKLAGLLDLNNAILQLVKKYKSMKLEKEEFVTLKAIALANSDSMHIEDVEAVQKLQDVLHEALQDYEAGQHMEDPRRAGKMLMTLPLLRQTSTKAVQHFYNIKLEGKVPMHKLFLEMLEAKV
Sequence of Nuclear receptor subfamily 4 group A member 2 (Homo sapiens) (P43354 whole entry, looked up): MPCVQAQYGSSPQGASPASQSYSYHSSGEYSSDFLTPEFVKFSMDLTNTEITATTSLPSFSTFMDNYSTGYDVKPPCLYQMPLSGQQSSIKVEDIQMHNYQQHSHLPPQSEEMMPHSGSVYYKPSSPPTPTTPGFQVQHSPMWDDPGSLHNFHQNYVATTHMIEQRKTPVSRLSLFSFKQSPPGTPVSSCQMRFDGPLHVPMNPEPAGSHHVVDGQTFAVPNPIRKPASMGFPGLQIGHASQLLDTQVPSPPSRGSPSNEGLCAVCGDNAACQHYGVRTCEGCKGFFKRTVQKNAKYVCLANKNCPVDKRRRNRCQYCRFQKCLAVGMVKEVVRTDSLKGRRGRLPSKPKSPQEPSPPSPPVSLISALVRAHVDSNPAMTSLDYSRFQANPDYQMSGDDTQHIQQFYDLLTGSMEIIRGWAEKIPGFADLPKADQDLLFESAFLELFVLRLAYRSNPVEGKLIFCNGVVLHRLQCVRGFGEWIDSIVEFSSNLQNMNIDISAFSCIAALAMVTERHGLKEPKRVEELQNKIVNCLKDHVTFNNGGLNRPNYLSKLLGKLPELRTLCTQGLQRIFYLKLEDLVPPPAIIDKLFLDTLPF
Sequence of Oxysterols receptor LXR-alpha (Homo sapiens) (Q13133 whole entry, looked up, the tested form may be a part): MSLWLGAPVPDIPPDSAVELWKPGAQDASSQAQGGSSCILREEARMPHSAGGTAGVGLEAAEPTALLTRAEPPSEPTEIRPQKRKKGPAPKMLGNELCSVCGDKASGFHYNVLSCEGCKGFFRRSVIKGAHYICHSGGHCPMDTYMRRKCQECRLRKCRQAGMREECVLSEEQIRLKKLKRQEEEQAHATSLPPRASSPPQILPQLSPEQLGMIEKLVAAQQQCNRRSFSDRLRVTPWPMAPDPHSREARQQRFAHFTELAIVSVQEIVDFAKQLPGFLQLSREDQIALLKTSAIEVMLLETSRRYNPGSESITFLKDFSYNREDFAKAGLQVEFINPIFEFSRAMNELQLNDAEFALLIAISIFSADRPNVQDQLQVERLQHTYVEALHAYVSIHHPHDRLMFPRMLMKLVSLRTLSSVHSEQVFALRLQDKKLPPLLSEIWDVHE
Sequence of Nuclear receptor subfamily 1 group I member 3 (Homo sapiens) (Q14994 whole entry, looked up, the tested form may be a part): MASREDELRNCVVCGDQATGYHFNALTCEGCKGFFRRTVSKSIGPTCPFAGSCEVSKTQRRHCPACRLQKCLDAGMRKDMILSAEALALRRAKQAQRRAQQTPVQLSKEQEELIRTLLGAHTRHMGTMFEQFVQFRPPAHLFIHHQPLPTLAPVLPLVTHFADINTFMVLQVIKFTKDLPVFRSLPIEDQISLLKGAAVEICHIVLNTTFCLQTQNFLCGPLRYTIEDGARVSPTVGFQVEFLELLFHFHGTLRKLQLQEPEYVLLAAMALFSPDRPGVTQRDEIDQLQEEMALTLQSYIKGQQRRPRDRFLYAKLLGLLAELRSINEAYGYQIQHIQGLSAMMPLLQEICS
Sequence of X-box-binding protein 1 (Homo sapiens) (P17861 whole entry, looked up): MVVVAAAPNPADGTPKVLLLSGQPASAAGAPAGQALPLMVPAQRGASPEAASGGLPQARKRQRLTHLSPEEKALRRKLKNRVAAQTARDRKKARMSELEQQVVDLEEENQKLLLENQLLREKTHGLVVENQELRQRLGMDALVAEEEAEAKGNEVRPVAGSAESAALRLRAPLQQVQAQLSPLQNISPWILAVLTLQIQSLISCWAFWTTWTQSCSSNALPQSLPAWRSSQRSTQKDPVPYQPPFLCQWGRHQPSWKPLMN
Sequence of Glucocorticoid receptor (Homo sapiens) (P04150 whole entry, looked up, the tested form may be a part): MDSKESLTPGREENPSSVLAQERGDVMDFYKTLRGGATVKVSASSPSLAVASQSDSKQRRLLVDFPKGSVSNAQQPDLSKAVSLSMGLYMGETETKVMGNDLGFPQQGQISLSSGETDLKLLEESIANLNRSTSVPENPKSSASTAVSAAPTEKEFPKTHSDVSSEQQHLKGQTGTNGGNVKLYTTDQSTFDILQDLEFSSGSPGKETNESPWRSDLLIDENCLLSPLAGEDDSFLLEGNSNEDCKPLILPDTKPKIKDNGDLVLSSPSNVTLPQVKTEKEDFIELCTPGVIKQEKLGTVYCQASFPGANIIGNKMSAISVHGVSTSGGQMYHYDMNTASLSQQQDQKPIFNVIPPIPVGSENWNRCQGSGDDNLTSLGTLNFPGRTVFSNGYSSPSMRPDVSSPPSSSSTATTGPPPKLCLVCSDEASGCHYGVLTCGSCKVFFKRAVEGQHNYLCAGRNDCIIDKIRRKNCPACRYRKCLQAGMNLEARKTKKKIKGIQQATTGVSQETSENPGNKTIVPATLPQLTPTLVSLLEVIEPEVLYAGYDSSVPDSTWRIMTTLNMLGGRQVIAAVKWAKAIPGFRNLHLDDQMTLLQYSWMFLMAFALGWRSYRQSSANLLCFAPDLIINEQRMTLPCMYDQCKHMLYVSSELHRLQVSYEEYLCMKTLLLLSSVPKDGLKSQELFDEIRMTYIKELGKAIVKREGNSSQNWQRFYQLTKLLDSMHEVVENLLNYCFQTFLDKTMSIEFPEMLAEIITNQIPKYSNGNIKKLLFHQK
Sequence of Bile acid receptor (Homo sapiens) (Q96RI1 whole entry, looked up, the tested form may be a part): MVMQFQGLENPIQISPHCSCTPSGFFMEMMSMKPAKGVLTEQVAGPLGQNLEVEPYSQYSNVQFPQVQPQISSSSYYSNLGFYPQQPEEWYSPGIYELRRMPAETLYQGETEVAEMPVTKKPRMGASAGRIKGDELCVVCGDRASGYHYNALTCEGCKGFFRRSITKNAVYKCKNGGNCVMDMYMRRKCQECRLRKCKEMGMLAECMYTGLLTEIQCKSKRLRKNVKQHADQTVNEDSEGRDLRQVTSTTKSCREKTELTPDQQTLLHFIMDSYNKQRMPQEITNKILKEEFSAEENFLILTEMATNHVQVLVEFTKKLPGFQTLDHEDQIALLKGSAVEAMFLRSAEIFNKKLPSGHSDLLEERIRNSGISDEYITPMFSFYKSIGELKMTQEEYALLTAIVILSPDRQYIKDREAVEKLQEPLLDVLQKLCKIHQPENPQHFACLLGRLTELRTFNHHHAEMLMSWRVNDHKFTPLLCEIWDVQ
Sequence of Transcriptional activator Myb (Homo sapiens) (P10242 whole entry, looked up): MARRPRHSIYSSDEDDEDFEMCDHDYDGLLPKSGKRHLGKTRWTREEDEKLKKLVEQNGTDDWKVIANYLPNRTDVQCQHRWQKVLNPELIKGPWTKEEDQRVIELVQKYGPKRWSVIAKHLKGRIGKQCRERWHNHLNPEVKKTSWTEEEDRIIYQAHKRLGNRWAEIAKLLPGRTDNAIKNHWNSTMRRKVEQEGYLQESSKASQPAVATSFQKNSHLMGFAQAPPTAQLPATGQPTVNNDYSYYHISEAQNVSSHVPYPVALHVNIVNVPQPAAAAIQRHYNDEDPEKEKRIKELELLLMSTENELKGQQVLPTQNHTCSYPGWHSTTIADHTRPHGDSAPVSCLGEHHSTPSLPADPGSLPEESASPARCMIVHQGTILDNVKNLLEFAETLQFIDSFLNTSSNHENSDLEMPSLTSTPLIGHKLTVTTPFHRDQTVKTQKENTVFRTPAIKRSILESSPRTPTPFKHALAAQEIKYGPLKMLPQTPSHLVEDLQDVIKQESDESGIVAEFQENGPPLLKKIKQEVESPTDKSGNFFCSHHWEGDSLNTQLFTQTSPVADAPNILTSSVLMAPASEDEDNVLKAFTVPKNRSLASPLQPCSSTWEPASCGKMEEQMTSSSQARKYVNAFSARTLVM
Sequence of Estrogen receptor (Homo sapiens) (P03372 whole entry, looked up, the tested form may be a part): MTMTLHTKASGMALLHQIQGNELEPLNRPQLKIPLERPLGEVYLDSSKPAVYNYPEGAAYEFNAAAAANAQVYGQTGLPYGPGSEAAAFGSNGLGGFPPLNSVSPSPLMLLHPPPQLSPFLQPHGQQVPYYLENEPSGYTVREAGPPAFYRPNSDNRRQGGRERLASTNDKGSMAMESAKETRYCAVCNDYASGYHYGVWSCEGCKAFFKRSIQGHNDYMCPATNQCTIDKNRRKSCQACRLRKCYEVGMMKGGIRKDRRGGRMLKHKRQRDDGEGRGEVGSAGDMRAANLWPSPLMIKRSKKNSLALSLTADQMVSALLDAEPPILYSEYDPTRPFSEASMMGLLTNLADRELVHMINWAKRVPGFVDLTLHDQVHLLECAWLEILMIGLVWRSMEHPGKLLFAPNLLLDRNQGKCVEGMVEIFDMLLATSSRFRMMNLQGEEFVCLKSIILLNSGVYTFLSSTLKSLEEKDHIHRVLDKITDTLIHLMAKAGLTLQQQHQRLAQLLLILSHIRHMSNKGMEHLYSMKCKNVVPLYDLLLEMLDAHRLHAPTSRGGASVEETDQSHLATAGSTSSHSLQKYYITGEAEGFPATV

In the case of `FC(F)(F)C(F)(F)C(F)(F)C(F)(F)C(F)(F)C(F)(F)CC1CO1` (stereo not drawn), the call in assay [1], in assay [2], in assay [3], in assay [4], in [5] and in assay [6] was inactive. Besides, the outcome in assay [7], in [8], in [9], in assay [10], in [11] and in [12] was inactive.

As to `FC(F)(F)C(F)(F)C(F)(F)C(F)(F)C(F)(F)C(F)(F)C(F)(F)C(F)(F)CCS`, the compound was classed as inactive in [1], in assay [2], in assay [3], in assay [4], in assay [5] and in assay [6]. Besides, the outcome in assay [7], in [8], in assay [9], in [10], in assay [11] and in assay [13] was inactive. Moreover, the outcome in [12] was inactive.

On to `FC1CC(F)(F)C(F)(F)C1(F)F` (stereo not drawn), for which the outcome in [1], in assay [2], in assay [3], in [4], in [5] and in [6] was inactive. Besides, the result in [8], in assay [14], in assay [9], in [15], in [10] and in [11] was inactive. For the same compound, in [16], the compound was called inactive.

On to `FC(F)(F)C(F)(F)C(F)(F)C(F)(F)C(F)(F)CCI`, for which the result in assay [1], in assay [2], in assay [3], in assay [4], in assay [5] and in [7] was inactive. Further, the result in assay [8], in assay [10], in assay [11], in assay [16], in [13] and in assay [17] was inactive. In addition, the outcome in assay [12] was inactive. The AC50 in assay [6] was 41 µM (active).

In the case of `C=CC/C=C/C/C=C/C/C=C/C`, the compound was called inactive in assay [1], in assay [2], in [3], in assay [4], in assay [5] and in assay [6]. In addition, the result in assay [7], in [8], in [18], in assay [17] and in [12] was inactive.

For `c1ccc(-c2ccccc2-c2ccccc2)cc1`, the compound was classed as inactive in [1], in assay [2], in assay [3], in assay [4], in assay [5] and in [8]. Besides, the outcome in [14], in [19], in [10], in [16] and in [12] was inactive. Further, the AC50 is 2.75 µM (active) in [6] and 27.2 µM (active) in assay [17].

Regarding `CS(C)(=O)=O`, the result in assay [1], in assay [2], in [3], in [4], in assay [5] and in assay [6] was inactive. Also, the outcome in [7], in assay [8], in assay [19], in assay [10], in assay [11] and in assay [18] was inactive. Moreover, the call in assay [13] and in assay [17] was inactive.

As to `FC(F)(F)C(F)(F)CNCC(F)(F)C(F)(F)F`, the result in [1], in assay [2], in [3], in assay [4], in assay [5] and in assay [6] was inactive. Further, the result in assay [8], in assay [14], in assay [9], in assay [15], in [10] and in [11] was inactive. Besides, the compound was called inactive in assay [16], in assay [20], in assay [18], in [13], in [17] and in assay [12].

In the case of `CCCCCCOC(=O)c1ccccc1O`, the result in assay [1], in assay [2], in [3], in [4], in assay [5] and in assay [8] was inactive. Moreover, the compound was called inactive in assay [14], in [15], in assay [19], in assay [10], in [11] and in assay [20]. Moreover, the call in [18] and in [17] was inactive. Also, the AC50 in [6] is 92.5 µM (active).
